Laboratory results reported in PubChem BioAssay (NCATS).
Records with an inconclusive call do not appear. Entries that show only a call come without a potency. Calls of active or inactive are those of the source. Calls come from the whole dose curve; as a rule, active = well fitted curve in the direction sought with a large enough effect; inconclusive = small, poorly fitted or top-dose-only effect, or another doubt; inactive = no such curve, though single readings can be large or run the other way.

biological target: Calcium and integrin-binding protein 1 (Homo sapiens) (UniProt Q99828); test: Validation qHTS for Identification of Calcium Integrin Binding protein 1 (CIB1) Competitor (AID 1508618); conditions: CIB1-GST / FITC-alphaIIb peptide fluorescence polarization; series mostly up to 114 µM
Text: Assay Provider: Ulhas P. Naik, PhD
Sidney Kimmel Medical College
Thomas Jefferson University, Philadelphia, PA
Primary function of platelets is to maintain hemostasis. At the site of vascular injury, platelets adhere to adhesive proteins such as collagen and von Willebrand factor. Adherent platelets are activated and generate soluble platelet agonists such as thrombin, ADP and thromboxane A2. Following exposure of circulating platelets to these agonists, results in platelet shape change, granule secretion and activation of platelet integrin alphaIIb-beta3. Ligand binding to activated integrin alphaIIb-beta3 triggers outside-in signaling, leading to platelet aggregation, stabilization of platelet plug, and clot retraction. Upon atherosclerotic plaque rupture also causes platelet plug formation, which underlies a number of cardiovascular diseases such as myocardial infraction and stroke. A number of anti-platelet drugs such as aspirin, clopidogrel, prasugrel, vorapaxar, and eptifibatide are currently available to prevent the thrombotic complications. However, these anti-platelet agents have several limitations including inherent variability in individual responses, developing resistance, and serious bleeding side effects. For these reasons they are not suitable for long-term protection. Based on the experiences with current anti-platelet drugs, it appears that the most useful therapeutic approach is to intersect the secondary responses such as integrin outside-in signaling or recruitment of platelets by TxA2 and secreted ADP. Compounds, which can largely preserve the primary hemostatic function of platelets but inhibit secondary response will be most desired therapeutic agents for treatment of cardiovascular disease.
CIB1 is a calcium integrin binding protein, which specifically interact with the alphaIIb subunit of integrin alphaIIb-beta3. Binding of CIB1 to alphaIIb regulates the outside-in signaling in platelets, which is needed for thrombus stabilization and thrombus growth. […] Therefore, we propose that discovery of a small molecule that can prevent the association of CIB1 and alphaIIb-beta3 will be a potential anti-platelet agent that can block the thrombus formation without undue effect on hemostasis.
To develop fluorescence polarization (FP) assay using fluorescently labeled alphaIIb peptide and CIB1 protein. Using FP assay characterize the binding affinity, competitive inhibition, and acceptable Z factor (0.5 to1) in order to perform the HTS to identify small molecule compound that can prevent CIB1 binding to platelet integrin alphaIIbbeta3. This assay is screened against the NCATS LOPAC library to validate the amenability of the assay to qHTS.
[1] Naik MU, Nigam A, Manrai P, et al. CIB1 deficiency results in impaired thrombosis: the potential role of CIB1 in outside-in signaling through integrin alpha IIb beta 3. J Thromb Haemost. 2009;7(11):1906-1914. doi:10.1111/j.1538-7836.2009.03581.
SEQUENCE No. (1, 2, 3, etc.); […] (e.g., Cells, Incubation, Reagent, etc.); VALUE and DESCRIPTION.
1; Reagent; 3 uL; Protein or buffer (4/3x)
2; Compound; 46 nL; Control inhibitor / compound library
3; Time; 15 min; Room temperature incubation
4; Reagent; 1 uL; Fluorescent labeled peptide (4x)
5; Time; 1000 rpm; Centrifuge
6; Time; 15 min; Room temperature incubation
7; Detection; Ex 480/ Em 540; ViewLux Fluorescence Read
NOTES (numbers refer to sequence above)
1; Protein Mixture: C1B1-GST (final concentrations of 1 uM). Buffer composition: 5 mM HEPES pH 7.4, 125 mM NaCl, 5 mM CaCl2, 0.01% Tween20.
2; Control Inhibitor: unlabeled peptide (final concentration range 17.4 nM to 572 uM). Compound Library final concentration range 18.3 nM to 114 uM.
3; Room temperature incubation.
4; Fluorescent Labeled Peptide: FITC-aIIb (final concentration of 100 nM). Sequence of alphaIIb peptide: Acetyl-[…]-FITC (purity is 95.83%).
6; Room temperature incubation.
[…]
Potency is the fitted concentration of half-maximal effect.

Chain of Calcium and integrin-binding protein 1 (Homo sapiens) (Q99828 whole entry, looked up): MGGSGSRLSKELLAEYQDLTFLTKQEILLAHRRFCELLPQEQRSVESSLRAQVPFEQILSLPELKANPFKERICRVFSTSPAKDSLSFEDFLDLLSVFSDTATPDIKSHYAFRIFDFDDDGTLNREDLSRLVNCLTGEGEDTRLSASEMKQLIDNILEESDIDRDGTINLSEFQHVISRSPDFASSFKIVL

Q: `Cc1[nH]c2ccc(O)cc2c1CCN` was tested. Which Potency did it give?
A: The Potency was “inactive”.

Q: `NNC(=O)c1ccc(O)cc1` was tested. Which Potency did it give?
A: The Potency was “inactive”.

Q: `CC(=O)NBr` was tested. Which Potency did it give?
A: The Potency was “inactive”.

Q: For `Oc1ccc2c3c1O[C@H]1c4oc5ccccc5c4C[C@@]4(O)C(C2)N(CC2CC2)CCC314` (stereo not given in full), which Potency is on record?
A: Its Potency is “inactive”.

Q: Which Potency does the source give for `O=[N+]([O-])c1cc(O)c(O)c([N+](=O)[O-])c1` here?
A: The Potency was “inactive”.

Q: Which Potency does the source give for `C=CCN1C[C@@H](C)N([C@H](c2ccc(C(=O)N(CC)CC)cc2)c2cccc(OC)c2)C[C@@H]1C` here?
A: The Potency was “inactive”.

Q: How did the Potency turn out when `O=C1CC[C@@]2(O)C3Cc4ccc(O)c5c4C2(CCN3CC2CC2)[C@H]1O5` (stereo not given in full) was run?
A: The Potency was “inactive”.

Q: For `NC(=O)c1cc(N2CC2)c([N+](=O)[O-])cc1[N+](=O)[O-]`, which Potency is on record?
A: The Potency was “inactive”.

Q: `NC(=O)c1ccc(OCC(O)CN2CC=C(c3ccc(F)cc3)CC2)cc1` (stereo not given) was tested. Which Potency did it give?
A: The Potency was “inactive”.

Q: With `Cc1sc2ccccc2c1CC1=NCCN1` as the compound, how does the Potency read?
A: Its Potency is “inactive”.

Q: How did the Potency turn out when `COc1ccc2[nH]c3c(c2c1)CCNC3` was run?
A: Its Potency is “inactive”.

Q: How did the Potency turn out when `CCNC(=O)[C@H]1O[C@@H](n2cnc3c(N)ncnc32)[C@H](O)[C@@H]1O` was run?
A: The Potency was “inactive”.

Q: `C[N+]1(C)C2CCC1CC(OC(=O)c1c[nH]c3ccccc13)C2` (stereo not given) was tested. Which Potency did it give?
A: Its Potency is “inactive”.

Q: For `CC(N)Cc1c[nH]c2ccc(OCc3cccs3)cc12` (stereo not given), which Potency is on record?
A: The Potency was “inactive”.

Q: Which Potency does the source give for `CC(N)[C@H](O)c1ccc(O)c(O)c1` (stereo not given in full) here?
A: Its Potency is “inactive”.

Q: For `c1ccc2c(c1)[I+]c1ccccc1-2`, which Potency is on record?
A: Its Potency is “inactive”.

Q: Which Potency does the source give for `Nc1ccc(CCN2CCN(c3cccc(C(F)(F)F)c3)CC2)cc1` here?
A: The Potency was “inactive”.

Q: Which Potency does the source give for `Clc1cc(I)cc(Cl)c1NC1=NCCN1` here?
A: The Potency was “inactive”.

Q: `C[C@H](N)Cc1cccc(C(F)(F)F)c1` was tested. Which Potency did it give?
A: Its Potency is “inactive”.

Q: Which Potency does the source give for `CC(C)(C)OC(=O)NC1[C@H]2CNC[C@@H]12` (stereo not given in full) here?
A: The Potency was “inactive”.

Q: Which Potency does the source give for `CP(=O)(O)C1=CCNCC1` here?
A: The Potency was “inactive”.

Q: How did the Potency turn out when `N[C@@H](Cn1oc(=O)[nH]c1=O)C(=O)O` was run?
A: Its Potency is “inactive”.

Q: For `N#C/C(=C/c1ccc(O)c(O)c1)C(N)=S`, which Potency is on record?
A: The Potency was “inactive”.

Q: With `N#CCCN` as the compound, how does the Potency read?
A: The Potency was “inactive”.

Q: How did the Potency turn out when `Nc1cc2c(ncn2CCOCP(=O)(O)O)c(=O)[nH]1` was run?
A: The Potency was “inactive”.

Q: `CN1CCc2cccc(Cl)c2CC1` was tested. Which Potency did it give?
A: Its Potency is “inactive”.

Q: `CN1CC[C@@]2(C)c3cc(OC(=O)Nc4ccccc4)ccc3N(C)[C@@H]12` was tested. Which Potency did it give?
A: The Potency was “inactive”.

Q: `NCC(O)c1cc(O)c(O)cc1F` (stereo not given) was tested. Which Potency did it give?
A: The Potency was “inactive”.

Q: Which Potency does the source give for `COc1ccc2c(c1O)-c1cccc3c1[C@@H](C2)N(C)CC3` here?
A: Its Potency is “inactive”.

Q: `C[N+](C)(C)CCOC(=O)CBr` was tested. Which Potency did it give?
A: The Potency was “inactive”.

Q: Which Potency does the source give for `COC(=O)N1CCN(C(=O)Cc2ccc(Cl)c(Cl)c2)C(CN2CCCC2)C1` (stereo not given) here?
A: Its Potency is “inactive”.

Q: Which Potency does the source give for `C[N+]1(C)CCOC(O)(c2ccc(-c3ccc(C4(O)C[N+](C)(C)CCO4)cc3)cc2)C1` (stereo not given) here?
A: The Potency was “inactive”.

Q: Which Potency does the source give for `NC(Cc1cc(O)c(O)cc1O)C(=O)O` (stereo not given) here?
A: Its Potency is 35.5 µM (active).

Q: How did the Potency turn out when `C[N+](C)(C)CC#CCN1CCCC1=O` was run?
A: Its Potency is “inactive”.

Q: With `O=C1/C(=C/c2ccccc2)C[C@@]2(O)[C@H]3Cc4ccc(O)c5c4[C@@]2(CCN3CC2CC2)[C@H]1O5` as the compound, how does the Potency read?
A: Its Potency is “inactive”.

Q: How did the Potency turn out when `NC(CCCCCP(=O)(O)O)C(=O)O` (stereo not given) was run?
A: The Potency was “inactive”.

Q: With `NCCc1ccc(S(=O)(=O)F)cc1` as the compound, how does the Potency read?
A: The Potency was “inactive”.

Q: `CCOC(=O)c1ncn2c1[C@@H]1CCCN1C(=O)c1cc(OC)ccc1-2` was tested. Which Potency did it give?
A: The Potency was “inactive”.

Q: Which Potency does the source give for `CC12NC(Cc3ccccc31)c1ccccc12` (stereo not given) here?
A: Its Potency is “inactive”.

Q: How did the Potency turn out when `NC(N)=Nc1ccc2[nH]c3c(c2c1)C[C@@]1(O)[C@H]2Cc4ccc(O)c5c4[C@@]1(CCN2CC1CC1)[C@H]3O5` was run?
A: Its Potency is “inactive”.
